Screening data from PubChem BioAssay.
ATXN viability – Viability Counterscreen for Primary qHTS for Inhibitors of ATXN expression | S2 cells (HEK-293 line with an ATXN2-luciferase reporter) viability, CellTiter-Fluor protease fluorescence, 24 h | Potency, µM (doses to about 56.7 µM), most hits filed as cytotoxic | actives 0.49% (n = 400,000); note: nearly all actives have a fitted effect of over 40% in size
KB-3-1 cytotox – qHTS assay for MDR1-selective chemotherapeutics: Primary screen using the parental adenocarcinoma cell KB-3-1; KB-3-1 viability, CellTiter-Glo ATP luminescence, 72 h; Potency, µM (titrated, usually from 46.1 µM), most hits filed as cytotoxic; actives 1.4% (n = 400,000); note: % is set by controls: 0 for no effect and ±100 for the full control effect; nearly all actives have a fitted effect of over 60% in size
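Using CellTiter-Glo luminescence, growth of non-resistant KB-3-1 adenocarcinoma cells is assessed 72 h after pin-tool compound addition at 37 °C. Normalized responses across the concentration series yield fitted curves.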
HT1080-NT tox – qHTS for induction of synthetic lethality in tumor cells producing 2HG: qHTS for the HT-1080-NT fibrosarcoma cell line. HT-1080-NT fibrosarcoma viability, CellTiter-Glo ATP luminescence, 48 h. Potency, µM (highest dose often 46.1 µM), for inactives: top-dose activity, negative = less viability, usual class: cytotoxic. actives 1.6% (n = 360,000);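 note: NT is the 2HG producing partner of a matched IDH1 knockdown line; 0% = DMSO-treated cells and -100% = media-only wells without cells; nearly all actives have a fitted effect of over 55% in size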
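Toxicity toward the 2HG-producing NT line was scored as %Activity, normalised to DMSO and no-cell wells, from CellTiter-Glo luminescence after 48 hours' treatment.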
ATXN2 expr inh – Primary qHTS for Inhibitors of ATXN expression | HEK-293 ATXN2-luciferase reporter, luminescence, 24 h | Potency, µM (doses to about 57 µM), for inactives: at the top dose activity change, negative = inhibition, most hits filed as inhibitors | actives 0.72% (n = 360,000) | AID 1745845, 2022; note: % is set by controls: 0 for no effect and ±100 for the full control effect; nearly all actives have a fitted effect of over 55% in size
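qHTS (up to 57 uM final) was run with 24 h compound exposure of reporter cells at 37 °C. Each well was multiplexed: SteadyGlo luminescence measured ATXN2-luciferase expression after a fluorogenic Gly-Phe-AFC viability readout (25 uM final).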
HT1080 IDH1KD tx – qHTS for induction of synthetic lethality in tumor cells producing 2HG: qHTS for the HT-1080-IDH1KD cell line; HT-1080 IDH1 knockdown viability, ATP luminescence, 48 h; Potency, µM (titrated, usually from 46.1 µM), inactives show top-dose activity, negative = toxicity, most hits filed as cytotoxic; actives 2% (n = 360,000);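 note: 0% = DMSO wells and -100% = cell-free medium wells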
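After a 2 h attachment period, IDH1KD HT-1080 cells took pin-transferred compound for 48 h at 37 °C; ATP-based luminescence after 10 min room-temperature reagent incubation reported viability.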
KB-V1 cytotox – qHTS assay for MDR1-selective chemotherapeutics: Primary screen using the drug-selected MDR subline cells KB-V1. KB-V1 MDR cells viability, CellTiter-Glo, 72 h. Potency, µM (doses to about 46.1 µM), actives largely listed as cytotoxic. actives 3.4% (n = 400,000); note: % is set by controls: 0 for no effect and ±100 for the full control effect; nearly all actives have a fitted effect of over 60% in size
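Following 72 h at 37 degrees C with compound, KB-V1 cell viability was read by CellTiter-Glo luminescence, medium being phenol-red-free DMEM plus 10% FBS; concentration-response parameters came from normalized, curve-fitted qHTS data.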
The depositor's hits bear a star; i = inactive; ? = inconclusive; · = no result shown; [ ] = remark or other dose. A selection: hits, their analogues and other compounds. The true share with any hit is near 6.2%. Calls come from the whole dose curve; as a rule, active = well fitted curve in the direction sought with a large enough effect; inconclusive = small, poorly fitted or top-dose-only effect, or another doubt; inactive = no such curve, though single readings can be large; an effect the other way counts as inactive or inconclusive. Potency is the fitted concentration of half-maximal effect.

SMILES	ATXN viability	KB-3-1 cytotox	HT1080-NT tox	ATXN2 expr inh	HT1080 IDH1KD tx	KB-V1 cytotox
Nn1c(SCC(=O)Nc2ccc3c(c2)OCO3)nnc1-c1cccc(Cl)c1	i	i	-14.9%	-2.8%	-17.7%	i
COc1ccc(NC(=O)C2Cc3c(-c4cccc(F)c4)ccnc3O2)cn1 (configuration not stated)	?	?	-11.4%	-4.3%	-28.6%	?
Cc1cccc(COCC(Cc2ccccc2)N2CCN(C(=O)c3ccc(C(F)(F)F)cc3)CCC2=O)c1 (configuration not stated)	?	20.6µM*	-1.7%	?	-29.4%	11.6µM*
COc1ccc(-c2csc(N3CCN(C(=O)c4ccccc4)CC3)n2)cc1	i	i	5.2%	-21.2%	-0.1%	16.4µM*
CC(C)(C)NCC(O)COc1c(F)cc(Br)cc1F (configuration not stated)	i	i	8.5%	-19.2%	0.2%	i
O=C(Nc1cccc(Br)c1)c1ccc(Cl)c(S(=O)(=O)N2CCOCC2)c1	i	?	7.08µM*	?	7.9%[9.24 µM]	4.61µM*
COc1cccc(CCNc2ncnc3sc(C(=O)N4CCOCC4)c(C)c23)c1	i	·	·	·	·	·
CCCN(CCC)C(=O)Cn1c(=O)n(-c2ccc(C)cc2)c(=O)c2ccc(C(=O)NCc3ccccc3Cl)cc21	i	i	·	7.8%	·	i
CCn1c(=N)n(CC(=O)c2ccc(Cl)c(Cl)c2)c2ccccc21	i	?	?	-0.6%	23.1µM*	16.4µM*
CC(=O)N(CC(=O)N(C)C)c1ccccc1	i	·	·	-1.0%	·	·
CCOc1cc(-c2c(C#N)c(N)nc3c2CCc2ccccc2-3)ccc1O	?	?	-27.8%	43.2%	?	23.1µM*
Cc1cccc(NC(=O)c2oc(=O)c3ccccc3c2-c2ccccc2)c1C	i	i	-14.9%	-23.1%	?	10.3µM*
Cc1ccc(C#CC[N+]2(CC#Cc3ccc(C)cc3)CCCCC2)cc1	?	?	20.6µM*	?	14.6µM*	i
O=C(CC(C(=O)N1CCc2ccccc21)n1ccnc1)N1CCc2ccccc2C1 (configuration not stated)	i	i	-1.0%	-6.2%	?	8.2µM*
c1cc(CN2CCCCC2)cc(OCCCNc2nc3ccccc3s2)c1	?	i	?	?	?	?
O=C(Nc1ccccc1C(=O)O)c1cccc(S(=O)(=O)N2CCCC2)c1	?	i	·	8.1%	·	i
COc1ccc(C(=O)C2CCCN(Cc3cnc(N4CCCC4)s3)C2)cc1OC (configuration not stated)	i	i	-17.9%	·	-11.5%	i
CN(C)c1ccc(-c2ccnc3c2CC(C)(C(=O)Nc2cccc(OC(F)(F)F)c2)O3)cc1 (configuration not stated)	i	i	4.4%	6.9%	1.0%	i
Cc1cc(-c2nn(-c3ccccc3F)cc2CN2CCN(c3ccccn3)CC2)c(C)s1	i	i	-4.1%	5.7%	?	16.4µM*
CC(=O)Nc1ccc(N=Nc2ccccc2)cc1	i	i	1.5%	64.7%	-0.3%	i
CCC(C)N1C(=O)c2ccccc2C1C(=O)NC1CCCCCC1 (configuration not stated)	i	i	-2.8%	4.1%	9.4%	18.4µM*
CCc1cccc(NC(=O)CN(C)S(=O)(=O)c2ccc3c(c2)n(C)c(=O)c(=O)n3C)c1	i	i	·	11.8%	·	i
Cc1cc2c(c(-c3cnccn3)c1)OC(CNC(=O)c1ccc(-n3nc(C)cc3C)cc1)C2 (configuration not stated)	i	·	·	·	·	·
CC(C)(C)c1ccc(C2=CC(c3ccccc3F)n3ncnc3N2)cc1 (configuration not stated)	·	?	-1.9%	19.3%	-0.4%	i
CC(Sc1nc2ccccc2s1)C(=O)NC1CCCc2ccccc21 (configuration not stated)	i	i	-3.4%	-13.7%	-1.4%	20.6µM*
SMILES	ATXN viability	KB-3-1 cytotox	HT1080-NT tox	ATXN2 expr inh	HT1080 IDH1KD tx	KB-V1 cytotox
COc1ccccc1/C=N\Nc1cn[nH]c(=O)c1Cl	i	i	-28.6%	64.6%	?	8.2µM*
COc1ncc(-c2c(-c3ccccc3OC)sc3ccccc23)cn1	i	?	?	0.2%	16.4µM*	i
Cc1ccc(O)c(CN(C)Cc2cc(C)ccc2O)c1	i	?	1.7%	3.5%	-5.5%	20.6µM*
CCN(CC(=O)Nc1ccccc1-c1ccccc1)Cc1nc2ccccc2c(=O)[nH]1	i	8.2µM*	5.8µM*	-23.6%[11.3 µM]	4.61µM*	?
CC[n+]1cccc(Br)c1	·	i	·	·	·	i
COc1ccc(C=C(C(C)=O)C(=O)c2ccccc2)cc1	i	i	23.1µM*	-19.1%	23.1µM*	i
Cc1cccc(N2CCN(Cc3cn(C)nc3-c3ccccc3F)CC2)n1	i	5.8µM*	?	-36.8%	1.84µM*	?
O=C(Nc1cc(C(F)(F)F)cc(C(F)(F)F)c1)c1cc(Cl)ccc1O	·	·	·	0.863µM*	·	·
COc1ccc(CNC(=O)c2sc(=O)n(Cc3ccc(-c4ccccc4)cc3)c2C)cc1OC	i	?	-11.5%	0.0%	?	9.2µM*
CCc1cc(-c2nnn(CCC3COCCO3)c2CC)cc(CC)c1-c1cn(Cc2ccc3ccccc3c2)nn1 (configuration not stated)	i	?	-1.3%	-23.5%	-21.0%	5.8µM*
CCOC(=O)c1c(C)[nH]c(C(=O)OC(C)C(=O)NCc2ccccc2)c1C (configuration not stated)	i	i	-6.9%	?	-0.6%	?
